Laboratory results taken from PubChem BioAssay AID1030 (National Center for Advancing Translational Sciences (NCATS), 2008).
Among all 220,000 compounds or so, about 16,000 (7.3%) were called active. Not shown: some 25% with an inconclusive outcome. The call rests on the fitted dose curve; in most records, active means well fitted inhibition curve with a large enough effect (not every such curve was filed as active); inconclusive means small, poorly fitted or top-dose-only effect, or another doubt; inactive means no such curve, though single readings can be large or run the other way. What follows is part of a selection rich in actives, with near analogues and random picks from the rest.

Target: Aldehyde dehydrogenase 1A1 (Homo sapiens) (UniProt P00352)
Experiment: qHTS Assay for Inhibitors of Aldehyde Dehydrogenase 1 (ALDH1A1);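 on activity, negative = inhibition: plate controls were no enzyme wells and a reference inhibitor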
Conditions: Purified ALDH1A1, NADH fluorescence, propionaldehyde substrate; series mostly up to 75.3 µM; activity, negative = inhibition: at the top concentration
Potency means the concentration at half of the fitted maximal effect.

Chain of Aldehyde dehydrogenase 1A1 (Homo sapiens) (P00352 whole entry, looked up): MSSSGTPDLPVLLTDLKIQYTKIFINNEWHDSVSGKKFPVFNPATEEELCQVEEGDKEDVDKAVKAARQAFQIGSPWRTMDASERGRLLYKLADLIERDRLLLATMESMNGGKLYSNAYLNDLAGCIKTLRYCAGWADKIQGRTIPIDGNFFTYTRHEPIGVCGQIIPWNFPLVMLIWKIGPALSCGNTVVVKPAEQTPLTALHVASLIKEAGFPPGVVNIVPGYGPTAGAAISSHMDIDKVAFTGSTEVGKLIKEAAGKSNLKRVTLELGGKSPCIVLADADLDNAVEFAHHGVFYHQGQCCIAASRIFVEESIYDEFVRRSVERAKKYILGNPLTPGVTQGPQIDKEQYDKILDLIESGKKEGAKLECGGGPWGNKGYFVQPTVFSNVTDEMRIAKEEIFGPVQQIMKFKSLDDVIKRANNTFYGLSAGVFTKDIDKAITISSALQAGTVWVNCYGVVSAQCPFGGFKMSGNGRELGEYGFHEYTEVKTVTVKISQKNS

activity, negative = inhibition, inactive:
O=C(COC(=O)Cn1cnc2ccccc2c1=O)NCc1ccccc1Cl -14.8%
COc1cccc(C(=O)Nc2nc3ccc(S(C)(=O)=O)cc3s2)c1 -1.22%
CC1CN(C2CCCCC2)c2nc3c(c(=O)n(C)c(=O)n3C)n2C1 (stereo not drawn) -10.7%
Cc1ccc(CNC(=O)c2cccnc2Cl)cc1 11.7%
COc1ccc(OCCCC(=O)NCCc2ccccc2)cc1 6.31%
C/C(=N\NC(=O)OC(C)(C)C)c1ccc[nH]1 5.62%
Cc1ccc(CN2CCN(Cc3cn(C)nc3-c3ccccc3)CC2CCO)o1 (stereo not drawn) -8.78%
O=C(NC1CC1)C1CCCN(C(=O)NC2CCCCC2)C1 (stereo not drawn) 2.75%
CC(C)(C)c1nc(NCC2CCCO2)c2nnn(Cc3ccccc3)c2n1 (stereo not drawn) 6.84%
C[C@H]1Cc2c(-c3ccccc3)nc3c(c2CO1)CN(S(=O)(=O)c1ccc(Cl)c2nonc12)CC3 -9.79% [at 13.5 µM]
CC(OC(=O)c1ccccc1N1C(=O)C2C3CCC(C3)C2C1=O)C(=O)c1ccccc1 (stereo not drawn) 20.1%
CN1CCN(CCC(=O)N/N=C/C=C2\N(C)c3ccccc3C2(C)C)CC1 3.13%
Cc1cccc(NC(=S)NCCc2ccc(F)cc2)c1C -1.95%
O=C(OCc1ccc([N+](=O)[O-])cc1)c1ccccn1 3.86%
Cc1nc([N+](=O)[O-])c(NCCCO)n1Cc1ccccc1 -5.45%
CCNc1nc(-c2cc3ccccc3o2)cs1 3.76%
NS(=O)(=O)c1ccc(CCNC(=O)c2ccc(Cl)cc2[N+](=O)[O-])cc1 5.47%
O=P(O)(CN1CCCCCC1)C1Cc2ccccc2C1 1.42%
CCOC(=O)C1=C(C)Nc2sc(C(=O)c3ccc(Br)cc3)c(N)c2C1c1ccc(C(=O)OC)cc1 (stereo not drawn) 4.19%
CCOC(=O)c1sc(NC(=O)c2ccncc2)nc1C 0.718%
Cc1ccc(/C=N/NC(=O)COc2ccccc2-c2ccccc2)cc1 -3.94%
O=C(CCCOc1ccc(Cl)cc1Cl)NNC(=O)C1CCC1 1.22%
COCCn1c(N)c(N(Cc2ccccc2)C(=O)C2CCCCC2)c(=O)[nH]c1=O 6.29%
COC(=O)c1cc2n(n1)CCCNC2=O -1.44%
O=C(CSC(=S)N1CCOCC1)c1ccccc1 -11.8%
Cc1nnc(SCC(=O)N2CCc3ccccc32)n1-c1ccccc1 0.566%
Cc1ccc(-c2noc(CC(c3ccccc3)c3ccccc3)n2)cc1 -4.15%
CONc1nc2nonc2nc1NOC -2.85%
COc1cc(OC)cc(C(=O)NCCSCc2ccco2)c1 5.75%
CC(C)OCCCNC(=O)c1cc(Sc2ccc(F)cc2)nc2ccccc12 -5.97%
CCOC(=O)c1c(NC(=O)C2(C)Cc3ccccc3C(=O)O2)sc2c1CCCC2 (stereo not drawn) 23.1%
C/C=N/NC(=O)CCCC(=O)N/N=C/C -8.73%
CCCCCc1ccc(-c2ccc(OCC)cc2)nc1 3.76%
CCOC(=O)c1c(CN(C)C)n(-c2ccccc2)c2cc(Br)c(O)cc12 -4.14%
Cn1cc(CN2CCCCC2c2ccccn2)c(-c2ccc3c(c2)OCCO3)n1 (stereo not drawn) 0.0519%
CC(C)(C)N(Cc1ccccc1)C(=O)COC(=O)CCc1c[nH]c2ccccc12 -11.5%
COc1ccc(CCNC(=O)CN(c2ccccc2)S(C)(=O)=O)cc1 2.48%
Cc1ccc(-n2cc(CN(C)Cc3nccn3C)c(-c3cccc(C)c3)n2)cc1 6.12%
COc1cccc(CNC(=O)CCC2CCCN(C(=O)c3cc(C)[nH]n3)C2)c1 (stereo not drawn) -5.25%
Cc1ccc(-n2c(C)cc(C(=O)CSc3nnc4ccccn34)c2C)cc1 8.95%
COc1cc(C(=S)N2CCOCC2)cc(OC)c1OC(=O)c1cc([N+](=O)[O-])c(C)c([N+](=O)[O-])c1 -15.4%
Cc1ccccc1CN(c1ccc(C(=O)NCC2CCCO2)cc1)S(C)(=O)=O (stereo not drawn) 10.6%
COn1c(-c2ccc(Cl)cc2Cl)nc2ncccc21 15.4%
CCOC(=O)/C(=N\Nc1ccccc1Cl)N(C)C1CCS(=O)(=O)C1 (stereo not drawn) 8.1%
COc1ccc(CCN=C2SCC(=O)N2Cc2ccccc2)cc1OC -6.04%
CC(=O)N(CCCN(C)C)c1nc2ccc(C)cc2s1 9.7%
COc1ccc(C(=O)NC(Cc2ccc(OC(=O)c3ccc(OC)cc3)cc2)C(=O)O)cc1 (stereo not drawn) -7.25%
COc1cccc(-n2c(SCC(=O)c3c[nH]c4ccccc34)nc3ccccc3c2=O)c1 15.6%
COc1ccc(-n2nc(C(=O)Nc3cc(OC)c(OC)c(OC)c3)c3ccccc3c2=O)c(OC)c1 7.67%
CC(C)(C)CN1CCNC(=O)C1CC(=O)NC1Cc2ccccc2C1 (stereo not drawn) -0.0338%
Cc1cc(C)cc(N(CC(=O)NCCSCc2ccco2)S(C)(=O)=O)c1 -2.35%
CCC1S/C(=N/N=C/c2ccco2)NC1=O (stereo not drawn) -11.9%
COc1cccc(CC(=O)N2CCCC(CCC(=O)N3CCN(c4ccccn4)CC3)C2)c1 (stereo not drawn) 2.51%
CC1(C)CC(=O)CC2(C1)NCC(c1ccccc1Cl)c1c2[nH]c2ccccc12 (stereo not drawn) -4.55%
CN(C)CCSc1nc(N)c2c3c(sc2n1)COC(C)(C)C3 0.0923%
CC(C)(C)c1ccc(/C=C2\Oc3c(ccc(O)c3CN3CCN(CCO)CC3)C2=O)cc1 -12.5%
COc1ccc(C2C(C(=O)Nc3ccccc3OC)=C(C)Nc3nnnn32)c(OC)c1 (stereo not drawn) -14.3%
c1ccc2cc(OCCN3CCCC3)ccc2c1 0.624%
CCOC(=O)c1cccc(NC(=O)CCOc2ccccc2)c1 3.3%
Cc1c(Cl)cccc1NC(=O)CSc1ccc(-c2cccnc2)nn1 11.5%
O=C(CSc1c2c(nc3ccc(Cl)cc13)CCCC2)NCc1ccco1 -7.39%
CCCCC/C=C\C/C=C\C/C=C\CCCCC(=O)NCC(=O)O 1.71%
c1ccc(-c2ccccc2OCCN2CCCCC2)cc1 -5.53%
O=C(Nc1ccc(Cl)cc1)c1ccsn1 5.63%
CCC1CCCCN1S(=O)(=O)Cc1ccccc1Cl (stereo not drawn) -1.74%
CN(C)N(C)C(=O)C(O)(c1ccccc1)c1ccccc1 8.36%
C[C@@H](O)c1nc2ccccc2n1N 2.1%
COc1ccc(OC)c(C(c2nnnn2C(C)(C)C)N2CCc3ccccc3C2)c1 (stereo not drawn) -4.68%
O=C(O)CCC(=O)N(Cc1cccs1)Cc1cccs1 -4.78%
CCCCOC(=O)c1[nH]c(C)c(C(=O)OC)c1C -76%
S=c1[nH]nc(-c2cccnc2)n1/N=C/C(Cl)=C\c1ccccc1 2.03%
CCCCNC(=O)CSc1nc2n[nH]c(C)c2c(=N)n1-c1cccc(Cl)c1C -1.49%
O=C(c1ccc(-n2cnnn2)cc1)N1CCN(C(c2ccccc2)c2ccccc2)CC1 -14.3%
OC[C@H]1O[C@@H](n2cnc3c(NC4CCCC4)ncnc32)[C@H](O)[C@H]1O -8.77%
COc1ccc(C(CC(=O)O)NC(=O)Cc2ccccc2)cc1 (stereo not drawn) 5.83%
CC(C)=C1SC(N2CCN(c3cccc(C)c3)CC2)=NC1=O -4.12%
COc1ccc(CCCc2nnc(SCc3nc4ccccc4c(=O)[nH]3)n2C)cc1 -1.66%
COc1ccccc1NC(=O)C1=C(C)NC2=C(C(=O)CCC2)C1c1ccc(C)o1 (stereo not drawn) -13.5%
CCN(CC)CCCSc1nc2ccccc2s1 -13.5%
CC(=O)Nc1ccc(S(=O)(=O)Nc2ccc(N3CCOCC3)c(F)c2)cc1 -1.53%
C=CCNC(=S)NNC(=O)c1cc(Cl)ccc1OC 8.59%
Cc1nc2ccccc2n1CC(=O)N/N=C/c1cccnc1 7.97%

Potency, active:
O=C(NN1C(=O)C2C3C=CC(O3)C2C1=O)c1ccncc1 (stereo not drawn) 17.8 µM
COc1cc(CN2CCNC(=O)C2CC(=O)NCCc2ncccc2C)cc(OC)c1 (stereo not drawn) 23.8 µM
Cn1c(=O)c2c(nc(N3CCCCCC3)n2CC(O)COc2ccc(Cl)cc2)n(C)c1=O (stereo not drawn) 11.2 µM
Cc1cc2nc3c(=O)n(Cc4ccccc4)c(=O)[nH]c3nc2cc1N 12.6 µM
CCOc1ccc2c(c1)cc(CN(C(=O)CC)C1CCCCC1)c1nnnn12 31.6 µM
COc1ccccc1Oc1nc(-c2cccnc2)nc2ccccc12 20 µM
CC(C)C(=O)Nc1cccc(NC(=S)NC(=O)C(c2ccccc2)c2ccccc2)c1 25.1 µM
Cc1cccc2cc(CN(Cc3nnnn3Cc3ccccc3)C3CCCC3)c(=O)[nH]c12 15.8 µM
CSc1ccc(S(=O)(=O)NCc2ccc(Cl)cc2)cc1 22.4 µM
COc1ccc(-c2c(C)cc3oc(=O)cc(-c4ccccc4)c3c2C)cc1C=O 0.126 µM
CCN(CC)S(=O)(=O)c1ccc(Cl)c(NC(=O)c2ccncc2)c1 12.6 µM
COc1cccc(Cn2c(=O)cnc3cncnc32)c1 2.51 µM
O=C(CCl)NNc1cccc(Cl)n1 10 µM
O=C1Nc2ccc(Br)cc2/C1=N/N=C/C1=C(N2CCOCC2)C(=C\c2ccccc2)/CC1 8.91 µM
O=C(c1cccc(F)c1)N1CCN(c2ccc([N+](=O)[O-])c(N3CCCCC3)c2)CC1 8.91 µM
CC(C)N(C(=O)Cn1c(SCC(=O)N2CCN(c3ccccc3)CC2)nc2ccccc21)C(C)C 25.1 µM
COCCCNC(=S)NC(=O)c1ccc([N+](=O)[O-])cc1 20 µM
COC(=O)/C=C\C(=O)Nc1cccc([N+](=O)[O-])c1 0.178 µM
CCCCN1C(=O)c2ccc(C(=O)Nc3ccc(S(=O)(=O)N(C)C)cc3)cc2C1=O 1.78 µM
CCOc1ccc(C(=O)NC(=S)Nc2ccc(N3CCOCC3)c(Cl)c2)cc1[N+](=O)[O-] 2.51 µM
C/C(Nc1ccc2oc(=O)ccc2c1)=C1/C(=O)CC2[C@@H]1C2(C)C (stereo partly drawn) 3.98 µM
